Compound activity from PubChem.
A selection: hits, their analogues and other compounds. The true share with any hit is near 10%.
ALDH1A1 inh – inhibitors of human aldehyde dehydrogenase 1A1; P00352; Potency, µM (series often up to 75.3 µM), for the others: at the highest dose activity, negative = inhibition, most hits filed as inhibitors; actives 7.3% (n = 220,000); Purified ALDH1A1, NADH fluorescence, propionaldehyde substrate; active = well fitted inhibition curve with a large enough effect, not every such curve was filed as active; inconclusive = small, poorly fitted or top-dose-only effect, or another doubt; inactive = no such curve, though single readings can be large or run the other way;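 note: potency is the fitted concentration of half-maximal effect; plate controls were no enzyme wells and a reference inhibitor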
GLA inh pH 4.5 – inhibitors of human alpha-galactosidase A at pH 4.5; purified enzyme, 4-MU-alpha-Gal fluorescence, pH 4.5; activity change, negative = inhibition, % at 105 µM; 230,000 tested, under 10 active; AID 1467;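 note: 0% = full activity with enzyme and -100% = basal without enzyme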
12-hLO inh – blocks human 12-lipoxygenase activity | actives 0.12% (n = 150,000) | purified 12-hLO, xylenol orange hydroperoxide absorbance | P18054 | Potency, µM (highest dose often 57.1 µM), for the others: at the highest dose activity change, negative = inhibition, usual class: inhibitors; note: potency is the fitted concentration of half-maximal effect; nearly all actives have a fitted effect of over 55% in size
Target sequence (P18054 whole entry, looked up): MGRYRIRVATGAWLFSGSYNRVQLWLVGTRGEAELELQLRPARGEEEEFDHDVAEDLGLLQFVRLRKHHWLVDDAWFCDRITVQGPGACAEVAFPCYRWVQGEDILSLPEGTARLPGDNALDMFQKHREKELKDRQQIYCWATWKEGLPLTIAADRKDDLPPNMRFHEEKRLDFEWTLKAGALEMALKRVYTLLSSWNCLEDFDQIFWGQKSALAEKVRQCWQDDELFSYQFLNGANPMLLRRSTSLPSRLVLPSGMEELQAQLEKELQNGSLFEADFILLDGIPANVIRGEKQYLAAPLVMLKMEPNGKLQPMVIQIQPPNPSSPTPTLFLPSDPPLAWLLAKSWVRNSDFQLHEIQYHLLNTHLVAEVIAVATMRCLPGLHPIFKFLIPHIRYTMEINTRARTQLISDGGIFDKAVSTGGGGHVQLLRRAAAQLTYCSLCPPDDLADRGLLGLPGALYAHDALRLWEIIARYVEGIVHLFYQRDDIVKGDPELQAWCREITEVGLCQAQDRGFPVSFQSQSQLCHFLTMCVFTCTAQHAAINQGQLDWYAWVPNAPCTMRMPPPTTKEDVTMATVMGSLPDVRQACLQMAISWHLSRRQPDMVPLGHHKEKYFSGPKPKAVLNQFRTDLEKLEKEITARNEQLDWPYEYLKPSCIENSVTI
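Purified human 12hLO (150 nM), preincubated 15 min with compound, then 40 uM arachidonic acid for 30 min, room temperature, Hepes pH 7.0 with 0.01% Triton X-100. Hydroperoxide detected by ferrous iron/xylenol orange; 573/405 nm absorbance ratio gives reaction progress.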
PNC assembly inh – blocks assembly of the perinucleolar compartment. PC3M PTB-GFP, PNC prevalence imaging, 16 h; hits give low values. activity change (PNC), negative = inhibition, % at 10 µM. actives 3.1% (n = 140,000);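 active = readout at or below -70, meaning at least 70% loss of cells showing the perinucleolar compartment, a nuclear body marking cancer cells; inconclusive = readout between -30 and a set limit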;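 note: plate controls were DMSO wells for no effect and camptothecin positive control wells for full effect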
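Compounds are pinned in duplicate onto adhered PC3M cells stably expressing GFP-tagged PTB and incubated 16 h at 37 C. Cells are then fixed, nuclei stained with Hoechst, and PNC-positive cells counted.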
aGal spleen mod – inhibitors or activators of human alpha-galactosidase in spleen homogenate; P06280; human spleen homogenate, 4MU-alpha-Gal fluorescence, 40 min; Potency, µM (series often up to 80 µM), inactives show at the highest dose activity change, negative = inhibition, usual class: inhibitors; actives 0.008% (n = 240,000);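 note: potency is the fitted concentration of half-maximal effect; 0% = enzyme with vehicle and -100% = no enzyme basal signal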
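Inhibition or activation of alpha-galactosidase in human spleen homogenate is scored by 4-MU fluorescence after 40 min at 37C, pH 5.0, with 1 mM substrate. AC50s come from concentration-response fitted to the Hill equation.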
HPGD inh – inhibitors of human 15-hydroxyprostaglandin dehydrogenase (HPGD); Potency, µM, for the others: top-dose activity change, negative = inhibition, hits mostly inhibitors; purified HPGD, NADH fluorescence kinetic, PGE2 substrate; AID 894; P15428; actives 4.3% (n = 150,000); active = well fitted inhibition curve with a large enough effect, not every such curve was filed as active; inconclusive = small, poorly fitted or top-dose-only effect, or another doubt; inactive = no such curve, though single readings can be large or run the other way; note: potency is the fitted concentration of half-maximal effect
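20 nM HPGD preincubated 15 min at room temperature with compound in 50 mM Tris-HCl pH 8, 0.01% Tween 20. Started with 1 mM NAD+ and 30 uM prostaglandin E2; NADH fluorescence (360/450 nm) read 5 times over 30-s intervals, last minus first.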
* hit, by the source's call; ? = inconclusive; nt = no result shown; [ ] = another dose, or the depositor's remark. Unless noted, calls come from the whole dose curve; as a rule, active = well fitted curve in the direction sought with a large enough effect; inconclusive = small, poorly fitted or top-dose-only effect, or another doubt; inactive = no such curve, though single readings can be large; an effect the other way counts as inactive or inconclusive. Unless noted, % is set by controls: 0 for no effect and ±100 for the full control effect.

SMILES	ALDH1A1 inh	GLA inh pH 4.5	12-hLO inh	PNC assembly inh	aGal spleen mod	HPGD inh
CO/N=C/c1ccc(Sc2ccccc2)c([N+](=O)[O-])c1	-9%	3	-9%	46	4%	-8%
O=S(=O)(Nc1nc(-c2sccc2Cl)cs1)c1cc(Cl)ccc1Cl	-7%	4	-25%	-14	2%	-6%
COc1ccc(NC(=O)c2ccccc2-c2ccccc2)cc1	-2%	-3	nt	nt	2%	nt
CCCC(=O)Nc1nc(C)c(-c2csc(Nc3ccccc3OC)n2)s1	?	-3	-14%	-12	5%	-16%
O=C(CN1C(=O)CCS(=O)(=O)c2ccccc21)Nc1ccc2c(c1)OCCO2	10%	2	-4%	-100*	-5%	-9%
O=C(Nc1ccc(N2CCOCC2)c(Cl)c1)c1ccc(Br)o1	25µM*	0	0%	-6	6%	25µM*
COc1ccc(C2CC(c3ccccc3)Oc3c(C)ccc(C(C)C)c32)cc1 (centres undefined)	nt	nt	nt	nt	11%	nt
C=CCN(c1cccc(C(F)(F)F)c1)S(=O)(=O)c1cccc(C(=O)OCC(=O)Nc2ccccc2)c1	15%	23	0%	14	3%	-28%
Cn1cccc1C(=O)N1CCC2(CC1)CN(C(=O)Nc1cccc(C#N)c1)C2	28µM*	nt	-3%	nt	8%	-16%
O=C(c1cccc(F)c1)N1CCC2(CC1)CN(c1ncccn1)C2	?	nt	0%	nt	18%	?
C=C1c2cccc(O)c2C(O)=C2C(=O)[C@@]3(O)C(O)=C(C(N)=O)C(=O)[C@@H](N(C)C)[C@@H]3[C@@H](O)[C@H]12	6%[20.9 µM]	-1	-7%[25.6 µM]	nt	-5%[29.1 µM]	10µM*
COc1ccc(NC(=O)/C(C#N)=C\c2cc(C)n(-c3ccc4c(c3)OCO4)c2C)cc1	-3%	-9	-2%	-124*	-4%	-16%
CCNc1ncc2nc(-c3ccc(F)cc3)c(=O)n(-c3ccccc3)c2n1	?	nt	nt	nt	-14%	nt
CCc1ccc2oc(-c3cc(N)cc(C)c3O)nc2c1	?	0	-14%	-107*	11%	-5%
O=C(Nc1nnc(CSCc2ccccc2F)s1)c1cccc([N+](=O)[O-])c1	25µM*	-3	-2%	-100*	-1%	?
COc1ccccc1CNC(=O)C(CC(C)C)NC(=O)C1CCC(C)CC1 (centres undefined)	-2%	-15	1%	-102*	20%	-9%
CCc1nnc(NS(=O)(=O)c2ccc(N=Cc3c(C)[nH]n(-c4ccc(Cl)cc4)c3=O)cc2)s1	?	3	-2%	0	2%	?
S=C(NCc1ccccc1)Nc1cccc(Cl)c1	5%	-2	-12%	-28	-10%	14µM*
Cc1nc(Nc2ccccc2)c2nc(-c3ccccc3)n(CCN3CCOCC3)c2n1	?	-6	-10%	nt	1%	?
COc1ccc(NC(=O)c2ccc(CNc3c(NC4CCCCC4)c(=O)c3=O)cc2)cc1OC	-13%	0	-2%	-24	-1%	18µM*
O=c1cc(N2CCN(c3ccc(F)cc3)CC2)[nH]c(=O)n1C1CCCCC1	?	-2	-2%	46	11%	-13%
Cc1ccc(S(=O)(=O)Nc2cc(-c3ccccc3)nn2C)cc1Cl	nt	-2	nt	nt	8%	nt
O=C(CSc1nc2c(c(=O)n1-c1ccc(Br)cc1)SCC2)NCC1CCCO1 (centres undefined)	?	5	3%	77	7%	-15%
O=C(Nc1cccc2cccnc12)C1CCCC1	5%	1	-1%	28	-15%	-10%
COc1ccccc1-n1c(SCC(=O)N2CCCC2)nnc1-c1ccccc1	nt	2	nt	nt	5%	nt
SMILES	ALDH1A1 inh	GLA inh pH 4.5	12-hLO inh	PNC assembly inh	aGal spleen mod	HPGD inh
COc1cc(OC)c(C(=O)NCCCn2ccnc2)cc1OC	2%	1	nt	nt	-3%	nt
O=C(O)C(=O)/C(=C\c1ccc([N+](=O)[O-])cc1)c1ccc2ccccc2n1	11µM*	-3	nt	nt	-3%	nt
CCc1c(C)sc(NC(=O)CC#N)c1C#N	3.5µM*	-6	-12%	9	10%	?
COC(=O)N[C@@H](CCc1ccccc1)[C@]1(C(=O)OC)CCCC1=O	2%	3	nt	nt	10%	-1%
CC1CCCN(S(=O)(=O)c2ccc(NC(=O)c3cccc(-n4cnnn4)c3)cc2)C1 (centres undefined)	?	-5	0%	-15	-16%	28µM*
N#CNC(=Nc1cccc(F)c1)SCc1cccc(F)c1	6%	0	1%	-16	2%	-1%
CN1C(=O)/C(=C/c2ccccc2OCc2ccccc2)NC1=S	?	-6	0%	?	0%	11µM*
N#Cc1c(NC(=O)COC(=O)c2ccc(S(=O)(=O)N3CCCC3)cc2)sc2c1CCCCC2	10µM*	3	2%	-14	-6%	nt
NC(=S)NNc1ccnc2cc(Cl)ccc12	1.4µM*	-27	nt	nt	-18%	nt
CCCCNC(=O)CCNS(=O)(=O)c1ccc(Br)cc1	-4%	2	2%	25	-1%	-5%
C1CCCNCC1	22µM*	nt	-2%	nt	-2%	-11%
COc1ccc(/C=C2/SC(=O)N(CCNC(=O)C3CCCN3C(=O)c3cccs3)C2=O)cc1 (centres undefined)	-13%	2	1%	-100*	-1%	?
Brc1ccc(-c2csc(NNC3=NCCCCC3)n2)cc1	11µM*	-11	-29%	-22	-14%	nt
COc1ccc(/C(N)=N/OC(=O)N2CCOCC2)cc1	16%	4	nt	nt	-5%	nt
O=C(NC(=S)N1CCCc2ccccc21)c1ccc(Cl)cc1	-174%	-7	-2%	-107*	9%	?
O=C(c1cc(C(F)(F)F)cc(C(F)(F)F)c1)N1CCC2(CCCN(Cc3ccccc3)C2)CC1	4%	nt	5%	nt	-11%	-9%
CC1CCCCC12NC(=O)N(CC(=O)Nc1ccc(N3CCOCC3)cc1)C2=O (centres undefined)	-5%	-6	-4%	-7	-3%	-4%
CCOC(=O)c1ccccc1NC(=S)N1CC(C)CC(C)C1 (centres undefined)	25µM*	-10	-4%	?	2%	-5%
O=C1CN(C(=O)CSc2nc(-c3ccc(Cl)cc3)cs2)c2ccccc2N1	-4%	-2	-1%	-113*	-5%	13µM*
COc1cccc(-n2c(C)c3c(OC)cccc(=O)c3c2C)c1	?	nt	nt	nt	-3%	nt
N#CC(c1ccc(Cl)cc1)c1ccc(Cl)nn1 (centres undefined)	6.3µM*	-3	-11%	40	7%	-18%
O=C(Nc1ncc(Cl)cc1Cl)c1c(F)cccc1Cl	1%	7	nt	nt	3%	nt
CCn1ncc(C2=NOC(C(=O)NCc3ccc(Cl)cc3)C2)c1C (centres undefined)	0%	-12	-5%	-82*	-9%	-14%
O=[N+]([O-])/C(=C\Nc1ccccc1Cl)S(=O)(=O)c1ccccc1	-99%	9	-16%	-25	14%	32µM*
O=c1c(CCc2ccccc2)nc2cncnc2n1Cc1ccccc1	25µM*	nt	nt	nt	0%	nt
CCCC(=O)c1ccc(-c2ccccc2)cc1	-3%	0	-5%	37	-3%	7.1µM*
